# According to article PMC7862700, “An all-to-all approach to the identification of sequence-specific readers for epigenetic DNA modifications on cytosine”:
# Experiments:
# Assay in all cases: DAPPL (digital affinity profiling via proximity ligation, sequencing); 10 mM Tris-HCl pH 7.5, 50 mM NaCl, 1 mM DTT, 4% glycerol, room temperature, 30 min; GST-TFs on glutathione beads, 16-mer random dsDNA library, 0.1% formaldehyde crosslink after washing; high values mean tight binding
# FLI1 = target: T1, FLI1 (Homo sapiens, UniProt Q01543 1-452); details: protein: recombinant; tags: N-terminal GST; dsDNA, one strand shown
# T1 sequence: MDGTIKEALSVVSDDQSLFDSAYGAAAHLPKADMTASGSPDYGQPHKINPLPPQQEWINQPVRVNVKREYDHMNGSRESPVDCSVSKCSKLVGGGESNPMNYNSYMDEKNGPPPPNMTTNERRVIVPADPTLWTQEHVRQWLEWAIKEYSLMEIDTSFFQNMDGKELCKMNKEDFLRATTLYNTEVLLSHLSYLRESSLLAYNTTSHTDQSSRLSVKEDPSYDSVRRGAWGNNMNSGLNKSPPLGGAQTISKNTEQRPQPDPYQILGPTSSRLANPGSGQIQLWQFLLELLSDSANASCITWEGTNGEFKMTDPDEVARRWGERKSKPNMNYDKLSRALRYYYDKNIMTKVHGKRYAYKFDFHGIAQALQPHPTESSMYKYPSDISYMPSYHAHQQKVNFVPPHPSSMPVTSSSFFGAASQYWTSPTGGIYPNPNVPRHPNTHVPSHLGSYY
# Summary of the method: (§1)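 GST fusions of human transcription factors were expressed in yeast and captured with glutathione beads. Once given DNA barcodes and pooled alongside a tag-only sample, they were incubated for 30 min at room temperature with 200 nmole of a random double-stranded 16-mer DNA library in Tris/NaCl/DTT/glycerol buffer, then washed, crosslinked (0.1% formaldehyde), proximity-ligated, PCR-amplified and sequenced on an Illumina NextSeq500. The binding signal of each hexamer is its read frequency for a factor divided by its frequency for the tag-only sample.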
# ELK1 = target: T2, ELK1 (Homo sapiens, UniProt P19419 1-428); details: protein: recombinant; tags: N-terminal GST; dsDNA, one strand shown
# T2 sequence: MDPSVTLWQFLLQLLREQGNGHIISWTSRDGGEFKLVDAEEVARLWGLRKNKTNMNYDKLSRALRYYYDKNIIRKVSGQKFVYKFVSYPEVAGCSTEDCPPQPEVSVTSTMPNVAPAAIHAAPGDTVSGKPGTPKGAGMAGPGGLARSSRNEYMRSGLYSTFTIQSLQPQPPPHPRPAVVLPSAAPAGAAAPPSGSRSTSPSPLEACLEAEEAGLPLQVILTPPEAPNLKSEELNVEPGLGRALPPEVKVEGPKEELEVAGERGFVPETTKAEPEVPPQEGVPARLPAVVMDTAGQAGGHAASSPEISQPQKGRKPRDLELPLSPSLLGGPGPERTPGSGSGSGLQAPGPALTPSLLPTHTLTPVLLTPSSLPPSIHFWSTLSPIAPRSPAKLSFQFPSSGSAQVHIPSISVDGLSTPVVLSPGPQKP
# Summary of the method: as §1
# GABPA = target: T3, GABPA (Homo sapiens, UniProt Q06546 1-454); details: protein: recombinant; tags: N-terminal GST; dsDNA, one strand shown
# T3 sequence: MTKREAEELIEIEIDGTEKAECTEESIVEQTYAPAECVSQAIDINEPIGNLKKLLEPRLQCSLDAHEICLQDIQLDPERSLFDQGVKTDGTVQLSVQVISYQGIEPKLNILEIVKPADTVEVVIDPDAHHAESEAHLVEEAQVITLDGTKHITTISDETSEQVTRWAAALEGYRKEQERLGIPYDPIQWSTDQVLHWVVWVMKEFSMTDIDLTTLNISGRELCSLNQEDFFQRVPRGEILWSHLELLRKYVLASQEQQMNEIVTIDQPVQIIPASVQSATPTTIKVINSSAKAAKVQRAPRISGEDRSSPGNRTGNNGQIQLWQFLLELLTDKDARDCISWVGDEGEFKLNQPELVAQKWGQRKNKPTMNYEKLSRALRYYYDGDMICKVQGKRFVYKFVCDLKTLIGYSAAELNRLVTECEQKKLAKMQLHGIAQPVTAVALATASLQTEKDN
# Summary of the method: as §1
# ERG = target: T4, ERG (Homo sapiens, UniProt P11308 1-479); details: protein: recombinant; tags: N-terminal GST; dsDNA, one strand shown
# T4 sequence: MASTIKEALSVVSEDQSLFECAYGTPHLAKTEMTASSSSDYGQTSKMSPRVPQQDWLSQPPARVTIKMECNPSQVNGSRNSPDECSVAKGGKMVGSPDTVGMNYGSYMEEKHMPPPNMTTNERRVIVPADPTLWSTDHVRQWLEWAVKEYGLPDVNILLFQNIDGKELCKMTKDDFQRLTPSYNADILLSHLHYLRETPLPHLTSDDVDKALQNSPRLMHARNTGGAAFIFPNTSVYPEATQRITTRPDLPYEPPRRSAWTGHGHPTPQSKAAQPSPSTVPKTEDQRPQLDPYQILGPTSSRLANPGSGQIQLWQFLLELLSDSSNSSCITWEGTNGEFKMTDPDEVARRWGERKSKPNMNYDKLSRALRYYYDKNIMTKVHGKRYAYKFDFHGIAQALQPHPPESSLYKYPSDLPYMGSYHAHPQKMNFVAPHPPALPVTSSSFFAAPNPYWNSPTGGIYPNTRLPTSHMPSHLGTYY
# Summary of the method: as §1
# ELF1 = ELF1 (Homo sapiens, UniProt P32519 1-619); details: protein: recombinant; tags: N-terminal GST; dsDNA, one strand shown
# ELF1, sequence (P32519 whole entry): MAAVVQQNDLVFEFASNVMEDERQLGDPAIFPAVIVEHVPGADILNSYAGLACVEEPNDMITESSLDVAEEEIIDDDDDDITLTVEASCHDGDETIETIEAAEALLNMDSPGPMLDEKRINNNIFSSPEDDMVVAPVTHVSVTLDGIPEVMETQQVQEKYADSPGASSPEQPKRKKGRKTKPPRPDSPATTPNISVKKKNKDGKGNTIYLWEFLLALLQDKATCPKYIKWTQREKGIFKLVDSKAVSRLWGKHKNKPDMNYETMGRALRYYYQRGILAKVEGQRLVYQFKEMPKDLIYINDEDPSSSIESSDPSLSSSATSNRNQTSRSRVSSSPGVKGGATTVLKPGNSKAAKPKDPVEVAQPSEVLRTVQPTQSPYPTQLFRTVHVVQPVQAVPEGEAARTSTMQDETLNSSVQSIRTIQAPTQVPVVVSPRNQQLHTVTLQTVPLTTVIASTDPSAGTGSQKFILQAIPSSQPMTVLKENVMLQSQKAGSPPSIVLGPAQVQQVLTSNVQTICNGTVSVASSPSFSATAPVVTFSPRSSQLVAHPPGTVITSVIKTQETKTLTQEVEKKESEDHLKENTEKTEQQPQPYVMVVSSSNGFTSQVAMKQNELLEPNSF
# Summary of the method: as §1
# EHF = target: T5, EHF (Homo sapiens, UniProt Q9NZC4 1-300); details: protein: recombinant; tags: N-terminal GST; dsDNA, one strand shown
# T5 sequence: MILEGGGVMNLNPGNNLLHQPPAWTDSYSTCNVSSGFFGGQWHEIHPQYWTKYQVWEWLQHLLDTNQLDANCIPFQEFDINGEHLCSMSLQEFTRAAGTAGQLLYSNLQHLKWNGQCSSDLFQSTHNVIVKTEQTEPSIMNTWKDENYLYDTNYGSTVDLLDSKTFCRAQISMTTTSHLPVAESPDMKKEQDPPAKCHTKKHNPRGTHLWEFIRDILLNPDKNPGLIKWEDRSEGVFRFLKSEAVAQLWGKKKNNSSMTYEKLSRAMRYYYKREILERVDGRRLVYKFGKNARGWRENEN
# Summary of the method: as §1
# SPI1 = SPI1 (Homo sapiens, UniProt P17947 1-270); details: protein: recombinant; tags: N-terminal GST; dsDNA, one strand shown
# Summary of the method: as §1
# SPIB = SPIB (Homo sapiens, UniProt Q01892 1-262); details: protein: recombinant; tags: N-terminal GST; dsDNA, one strand shown
# SPIB, sequence (Q01892 whole entry): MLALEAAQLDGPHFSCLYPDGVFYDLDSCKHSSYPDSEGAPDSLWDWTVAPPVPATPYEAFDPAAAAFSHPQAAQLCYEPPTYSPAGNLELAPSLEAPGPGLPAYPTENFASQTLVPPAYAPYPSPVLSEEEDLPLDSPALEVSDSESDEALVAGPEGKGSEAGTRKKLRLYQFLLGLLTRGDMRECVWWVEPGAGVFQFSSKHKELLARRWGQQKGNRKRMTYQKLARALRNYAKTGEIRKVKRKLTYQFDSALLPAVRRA
# Summary of the method: as §1
# ELK3 = target: T6, ELK3 (Homo sapiens, UniProt P41970 1-407); details: protein: recombinant; tags: N-terminal GST; dsDNA, one strand shown
# T6 sequence: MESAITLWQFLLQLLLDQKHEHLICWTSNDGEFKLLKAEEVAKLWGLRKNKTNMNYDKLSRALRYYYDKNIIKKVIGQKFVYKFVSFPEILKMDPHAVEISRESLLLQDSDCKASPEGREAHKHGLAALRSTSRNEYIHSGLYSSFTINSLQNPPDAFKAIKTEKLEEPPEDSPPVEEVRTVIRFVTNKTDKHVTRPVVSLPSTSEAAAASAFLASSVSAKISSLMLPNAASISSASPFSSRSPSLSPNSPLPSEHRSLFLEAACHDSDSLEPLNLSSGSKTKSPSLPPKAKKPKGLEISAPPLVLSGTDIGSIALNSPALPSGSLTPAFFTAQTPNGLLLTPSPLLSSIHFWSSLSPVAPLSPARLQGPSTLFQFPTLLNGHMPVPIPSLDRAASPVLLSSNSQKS
# Summary of the method: as §1
# FEV = target: T7, FEV (Homo sapiens, UniProt Q99581 1-238); details: protein: recombinant; tags: N-terminal GST; dsDNA, one strand shown
# T7 sequence: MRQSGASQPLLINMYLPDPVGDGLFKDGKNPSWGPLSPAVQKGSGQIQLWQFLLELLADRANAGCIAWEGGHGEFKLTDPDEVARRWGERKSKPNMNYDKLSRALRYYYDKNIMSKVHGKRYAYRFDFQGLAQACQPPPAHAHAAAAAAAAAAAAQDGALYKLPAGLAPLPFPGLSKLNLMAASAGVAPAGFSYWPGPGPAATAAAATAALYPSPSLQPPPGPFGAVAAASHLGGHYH
# Summary of the method: as §1
# ETV5 = ETV5 (Homo sapiens, UniProt P41161 1-510); details: protein: recombinant; tags: N-terminal GST; dsDNA, one strand shown
# ETV5, sequence (P41161 whole entry): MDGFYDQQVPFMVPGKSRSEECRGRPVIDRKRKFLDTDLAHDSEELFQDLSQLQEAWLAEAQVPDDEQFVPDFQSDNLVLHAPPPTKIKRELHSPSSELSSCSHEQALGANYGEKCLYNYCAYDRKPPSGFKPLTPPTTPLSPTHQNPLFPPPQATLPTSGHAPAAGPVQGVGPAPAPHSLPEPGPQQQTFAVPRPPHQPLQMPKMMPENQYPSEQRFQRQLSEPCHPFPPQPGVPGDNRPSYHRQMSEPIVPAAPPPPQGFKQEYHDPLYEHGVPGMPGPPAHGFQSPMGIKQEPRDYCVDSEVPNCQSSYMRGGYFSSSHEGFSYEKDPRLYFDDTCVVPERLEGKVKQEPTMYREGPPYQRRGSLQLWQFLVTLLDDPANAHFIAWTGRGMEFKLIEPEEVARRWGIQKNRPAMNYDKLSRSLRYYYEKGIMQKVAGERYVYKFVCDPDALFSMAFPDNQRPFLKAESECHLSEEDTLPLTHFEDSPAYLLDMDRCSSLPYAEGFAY
# Summary of the method: as §1
# HSF1 = HSF1 (Homo sapiens, UniProt Q00613 1-529); details: protein: recombinant; tags: N-terminal GST; chain copies: 3; dsDNA, one strand shown
# HSF1, sequence (Q00613 whole entry): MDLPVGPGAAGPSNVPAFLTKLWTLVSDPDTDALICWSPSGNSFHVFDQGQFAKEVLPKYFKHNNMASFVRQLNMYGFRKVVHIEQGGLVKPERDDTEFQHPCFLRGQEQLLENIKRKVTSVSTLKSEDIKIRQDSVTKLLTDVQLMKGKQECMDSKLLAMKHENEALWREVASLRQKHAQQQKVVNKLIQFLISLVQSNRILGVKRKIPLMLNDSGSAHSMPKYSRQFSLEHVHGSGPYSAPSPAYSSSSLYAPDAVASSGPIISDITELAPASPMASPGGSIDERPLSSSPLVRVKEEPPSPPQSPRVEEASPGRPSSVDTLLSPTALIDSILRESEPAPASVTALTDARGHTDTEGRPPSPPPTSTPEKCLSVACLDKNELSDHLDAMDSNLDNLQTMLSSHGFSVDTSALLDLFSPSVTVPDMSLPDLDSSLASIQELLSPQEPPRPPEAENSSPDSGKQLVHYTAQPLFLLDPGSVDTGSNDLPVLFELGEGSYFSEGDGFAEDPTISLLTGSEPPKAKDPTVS
# Summary of the method: as §1
# SPIC = target: T8, SPIC (Homo sapiens, UniProt Q8N5J4 1-248); details: protein: recombinant; tags: N-terminal GST; dsDNA, one strand shown
# T8 sequence: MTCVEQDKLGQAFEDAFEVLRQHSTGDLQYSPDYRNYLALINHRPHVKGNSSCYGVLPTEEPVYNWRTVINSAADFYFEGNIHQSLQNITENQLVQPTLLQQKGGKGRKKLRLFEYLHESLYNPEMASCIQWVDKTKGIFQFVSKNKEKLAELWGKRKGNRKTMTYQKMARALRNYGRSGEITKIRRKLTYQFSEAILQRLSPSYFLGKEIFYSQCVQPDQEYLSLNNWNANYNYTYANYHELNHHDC
# Summary of the method: as §1
# ELF4 = ELF4 (Homo sapiens, UniProt Q99607 1-663); details: protein: recombinant; tags: N-terminal GST; dsDNA, one strand shown
# ELF4, sequence (Q99607 whole entry): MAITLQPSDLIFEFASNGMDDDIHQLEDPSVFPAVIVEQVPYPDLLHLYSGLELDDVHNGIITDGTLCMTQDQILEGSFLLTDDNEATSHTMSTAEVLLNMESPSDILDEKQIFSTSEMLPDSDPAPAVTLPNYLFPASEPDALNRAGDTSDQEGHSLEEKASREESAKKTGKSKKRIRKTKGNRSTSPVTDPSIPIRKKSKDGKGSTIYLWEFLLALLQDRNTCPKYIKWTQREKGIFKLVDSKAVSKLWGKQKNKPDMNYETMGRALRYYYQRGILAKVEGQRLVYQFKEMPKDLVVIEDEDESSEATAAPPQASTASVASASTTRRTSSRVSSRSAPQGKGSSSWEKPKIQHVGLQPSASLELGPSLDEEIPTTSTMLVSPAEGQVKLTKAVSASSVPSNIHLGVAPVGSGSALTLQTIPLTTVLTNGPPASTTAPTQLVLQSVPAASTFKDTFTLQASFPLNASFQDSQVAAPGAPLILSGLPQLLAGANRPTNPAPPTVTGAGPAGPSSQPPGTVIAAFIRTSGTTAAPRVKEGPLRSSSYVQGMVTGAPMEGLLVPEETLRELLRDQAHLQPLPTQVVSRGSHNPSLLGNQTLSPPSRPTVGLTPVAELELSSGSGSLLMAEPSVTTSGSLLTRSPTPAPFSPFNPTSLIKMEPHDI
# Summary of the method: as §1
# ELK4 = target: T9, ELK4 (Homo sapiens, UniProt P28324-2 1-405); details: protein: recombinant; tags: N-terminal GST; dsDNA, one strand shown
# T9 sequence: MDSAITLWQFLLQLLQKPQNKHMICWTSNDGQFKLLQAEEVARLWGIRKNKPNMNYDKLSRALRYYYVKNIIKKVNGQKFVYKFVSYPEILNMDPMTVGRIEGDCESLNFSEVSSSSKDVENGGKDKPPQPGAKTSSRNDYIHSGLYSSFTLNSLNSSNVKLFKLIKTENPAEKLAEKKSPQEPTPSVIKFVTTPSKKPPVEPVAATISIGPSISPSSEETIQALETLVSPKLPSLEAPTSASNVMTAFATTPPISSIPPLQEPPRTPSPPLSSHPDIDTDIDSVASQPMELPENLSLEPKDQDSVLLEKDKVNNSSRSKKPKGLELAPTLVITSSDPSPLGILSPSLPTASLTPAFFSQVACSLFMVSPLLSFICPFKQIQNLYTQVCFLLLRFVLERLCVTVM
# Summary of the method: as §1
# ETV2 = target: T10, ETV2 (Homo sapiens, UniProt O00321 1-342); details: protein: recombinant; tags: N-terminal GST; dsDNA, one strand shown
# T10 sequence: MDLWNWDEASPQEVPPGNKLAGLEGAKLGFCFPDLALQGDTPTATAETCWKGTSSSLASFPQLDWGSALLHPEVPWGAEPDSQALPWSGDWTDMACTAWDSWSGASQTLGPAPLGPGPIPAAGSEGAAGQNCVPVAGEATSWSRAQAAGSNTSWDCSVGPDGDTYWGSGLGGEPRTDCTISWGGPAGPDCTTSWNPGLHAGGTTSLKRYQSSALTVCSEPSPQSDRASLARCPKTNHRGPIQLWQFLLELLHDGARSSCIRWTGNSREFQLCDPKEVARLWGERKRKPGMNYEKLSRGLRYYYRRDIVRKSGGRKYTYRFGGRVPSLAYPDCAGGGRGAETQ
# Summary of the method: as §1
# ELF3 = target: T11, ELF3 (Homo sapiens, UniProt P78545 1-371); details: protein: recombinant; tags: N-terminal GST; dsDNA, one strand shown
# T11 sequence: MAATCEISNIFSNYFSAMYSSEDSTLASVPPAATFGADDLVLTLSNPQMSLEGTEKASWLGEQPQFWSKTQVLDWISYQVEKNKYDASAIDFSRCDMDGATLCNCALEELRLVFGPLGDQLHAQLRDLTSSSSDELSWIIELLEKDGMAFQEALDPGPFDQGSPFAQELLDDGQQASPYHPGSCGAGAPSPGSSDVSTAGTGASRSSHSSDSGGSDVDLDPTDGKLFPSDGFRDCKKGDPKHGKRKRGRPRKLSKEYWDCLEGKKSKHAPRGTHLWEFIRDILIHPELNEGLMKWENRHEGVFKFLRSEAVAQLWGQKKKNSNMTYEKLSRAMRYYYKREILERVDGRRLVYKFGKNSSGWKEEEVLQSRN
# Summary of the method: as §1
# CRX = CRX (Homo sapiens, UniProt O43186 1-299); details: protein: recombinant; tags: N-terminal GST; dsDNA, one strand shown
# CRX, sequence (O43186 whole entry): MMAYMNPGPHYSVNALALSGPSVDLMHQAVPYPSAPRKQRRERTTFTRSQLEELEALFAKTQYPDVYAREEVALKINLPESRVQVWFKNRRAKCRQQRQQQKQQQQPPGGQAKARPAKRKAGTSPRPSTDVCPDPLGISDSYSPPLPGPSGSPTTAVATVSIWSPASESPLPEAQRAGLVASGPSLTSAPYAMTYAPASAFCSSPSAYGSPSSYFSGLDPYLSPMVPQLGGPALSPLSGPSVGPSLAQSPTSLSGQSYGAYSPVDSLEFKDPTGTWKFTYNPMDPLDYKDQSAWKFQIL
# Summary of the method: as §1
# ETV1 = ETV1 (Homo sapiens, UniProt P50549 1-477); details: protein: recombinant; tags: N-terminal GST; dsDNA, one strand shown
# ETV1, sequence (P50549 whole entry): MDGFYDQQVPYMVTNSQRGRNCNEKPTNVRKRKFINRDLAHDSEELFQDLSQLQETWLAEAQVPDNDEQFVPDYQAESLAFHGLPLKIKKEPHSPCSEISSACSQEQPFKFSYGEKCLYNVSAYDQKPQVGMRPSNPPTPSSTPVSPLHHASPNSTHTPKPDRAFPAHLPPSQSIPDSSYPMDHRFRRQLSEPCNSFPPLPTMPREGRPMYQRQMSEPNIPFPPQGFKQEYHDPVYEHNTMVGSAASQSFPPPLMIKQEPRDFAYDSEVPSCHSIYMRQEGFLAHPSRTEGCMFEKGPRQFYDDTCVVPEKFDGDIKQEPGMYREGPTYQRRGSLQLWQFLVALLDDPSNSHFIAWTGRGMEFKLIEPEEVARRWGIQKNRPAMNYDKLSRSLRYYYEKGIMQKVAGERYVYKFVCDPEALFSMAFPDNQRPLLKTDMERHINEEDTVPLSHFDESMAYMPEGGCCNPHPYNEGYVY
# Summary of the method: as §1
sequence,measurement,setting,value
CTCACT,binding signal,FLI1,"1.61 fold enrichment (6-mer frequency, TF over GST control)"
same,binding signal,ELK1,"1.76 fold enrichment (6-mer frequency, TF over GST control)"
same,binding signal,GABPA,"1.59 fold enrichment (6-mer frequency, TF over GST control)"
same,binding signal,ERG,"1.57 fold enrichment (6-mer frequency, TF over GST control)"
same,binding signal,ELF1,"1.49 fold enrichment (6-mer frequency, TF over GST control)"
same,binding signal,EHF,"1.56 fold enrichment (6-mer frequency, TF over GST control)"
same,binding signal,SPI1,"1.68 fold enrichment (6-mer frequency, TF over GST control)"
same,binding signal,SPIB,"1.66 fold enrichment (6-mer frequency, TF over GST control)"
same,binding signal,ELK3,"1.5 fold enrichment (6-mer frequency, TF over GST control)"
same,binding signal,FEV,"1.63 fold enrichment (6-mer frequency, TF over GST control)"
same,binding signal,ETV5,"1.4 fold enrichment (6-mer frequency, TF over GST control)"
same,binding signal,HSF1,"1.36 fold enrichment (6-mer frequency, TF over GST control)"
same,binding signal,SPIC,"1.57 fold enrichment (6-mer frequency, TF over GST control)"
same,binding signal,ELF4,"1.53 fold enrichment (6-mer frequency, TF over GST control)"
same,binding signal,ELK4,"1.38 fold enrichment (6-mer frequency, TF over GST control)"
same,binding signal,ETV2,"1.51 fold enrichment (6-mer frequency, TF over GST control)"
same,binding signal,ELF3,"1.63 fold enrichment (6-mer frequency, TF over GST control)"
same,binding signal,CRX,"1.27 fold enrichment (6-mer frequency, TF over GST control)"
same,binding signal,ETV1,"1.49 fold enrichment (6-mer frequency, TF over GST control)"
